D1 antag: human D1 dopamine receptor antagonism; P21728; hit rate 3.2% among 360,000; activity change, negative = inhibition, % at 10 µM; HEK293 TREx D1 cells, calcium flux, dopamine EC80; stronger effect = lower value; in the data active = activity change below about -30%; note: % is set by controls: 0 for no effect and ±100 for the full control effect
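After overnight tetracycline induction at 30 C, force-coupled D1 HEK293 cells took up a no-wash calcium dye at room temperature. Compounds were added and monitored 180 s, and the response to EC80 dopamine was then recorded.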
D1 PAM: human D1 dopamine receptor positive modulation; HEK293 TREx D1 cells, calcium flux, dopamine EC20 potentiation; hit rate 0.036% among 360,000; potentiation, % at 10 µM; AID 504651; P21728; in the data active = potentiation above about 30%; note: 0% is about no effect
TRHR ag: activates the human TRH receptor | activation, % at 2 µM | AID 493084 | TRHR cells, calcium flux fluo-8, FDSS agonist mode | hit rate 0.18% among 360,000 | P34981; note: 0% is about no effect
Target sequence (P34981 whole entry, looked up): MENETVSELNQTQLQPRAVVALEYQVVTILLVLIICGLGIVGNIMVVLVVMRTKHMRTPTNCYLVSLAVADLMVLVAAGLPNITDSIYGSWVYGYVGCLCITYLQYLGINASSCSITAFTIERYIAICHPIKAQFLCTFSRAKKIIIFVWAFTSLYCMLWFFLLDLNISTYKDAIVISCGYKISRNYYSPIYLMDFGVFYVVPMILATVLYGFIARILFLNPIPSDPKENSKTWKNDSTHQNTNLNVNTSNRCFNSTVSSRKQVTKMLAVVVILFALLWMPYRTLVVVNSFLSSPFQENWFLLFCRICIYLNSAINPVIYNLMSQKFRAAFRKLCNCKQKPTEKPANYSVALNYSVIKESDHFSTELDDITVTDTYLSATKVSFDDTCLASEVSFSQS
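Read-out: compound-evoked intracellular calcium rise in TRHR cells, fluo-8 dye, kinetic FDSS fluorescence at 1 s/cycle following a 10-cycle baseline. Cells cultured overnight before dye loading (30 min–1.5 h, RT).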
D1 agonist: agonists of human D1 dopamine receptor. P21728. HEK293 T-REx D1 cells, calcium flux, agonist mode. activation, % at 2 µM. hit rate 1% among 360,000. AID 504660; note: 0% is about no effect
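Tetracycline-induced HEK293 TREx D1 cells, force-coupled to calcium signalling, were dye-loaded with a no-wash calcium kit. Compound was pin-added after a 10 s baseline. Fluorescence was read kinetically at 1 cycle/s for 180 s, with calcium rises flagged as agonism.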
TRHR PAM: allosterically enhances the human TRH receptor | hit rate 0.66% among 360,000 | P34981 | TRHR cells, fluo-8 calcium fluorescence, EC20 TRH enhancement | enhancement, % at 2 µM; in the data active = enhancement above about 30%; note: 0% is about no effect
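TRHR-expressing cells loaded with fluo-8 calcium dye were read kinetically (ex 480/em 530) during compound addition, then stimulated with an EC20 of TRH (10 nM final). Enhancement of the Gq-mediated intracellular calcium response was scored.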
Starred values were filed as active, the others as inactive. In the library only some 4.7% were active in any assay of this set; here they are far more common. Cut-off read from the data, not from the text of the source, unless noted: active = activation above about 30%; inactive = the rest.

For COC(=O)c1ccc(NC(=O)CC2C(=O)N(c3ccc(Cl)cc3)C(=O)N2Cc2cccs2)cc1 (configuration not stated) the results were D1 antag -13, D1 PAM -3, TRHR ag 1, D1 agonist 1 and TRHR PAM 3.
`Cc1ccccc1OCC(=O)OCC(=O)Nc1cc(S(C)(=O)=O)ccc1Cl` gave D1 antag 14, D1 PAM -3, TRHR ag 0, D1 agonist 9 and TRHR PAM 37*.
`CCCCC(=NCCc1c(C)[nH]c2ccc(OC)cc12)C1=C(O)CC(c2ccccc2)CC1=O` (configuration not stated) gave D1 antag -34*, D1 PAM 10, TRHR ag -1, D1 agonist 6 and TRHR PAM -7.
For CCn1c(N2CCN(C(=O)NC3CCCCC3)CC2)nc2ccccc21 the results were D1 antag 2, D1 PAM -1, TRHR ag 0, D1 agonist -1 and TRHR PAM -7.
Screening CC(=O)Nc1ccc(Nc2cc(-c3ccccc3)nc3ncnn23)cc1 returned D1 antag -10, D1 PAM -2, TRHR ag -1, D1 agonist 0 and TRHR PAM 38*.
CN(CCc1nc2ccccc2[nH]1)Cc1nc(CC2CC2)no1 was read as D1 antag 4, D1 PAM -2, TRHR ag 0, D1 agonist 0 and TRHR PAM -1.
Screening CCOC(=O)C1CCCN(C(=O)Cn2ncc3c4ccccc4n(Cc4ccc(F)cc4)c3c2=O)C1 (configuration not stated) returned D1 antag -17, D1 PAM -5, TRHR ag -1, D1 agonist 4 and TRHR PAM 11.
Screening Cc1ccc(C(C)C)c(OCC(O)CN2CCN(c3ccccc3F)CC2)c1 (configuration not stated) returned D1 antag -34*, D1 PAM -1, TRHR ag 1, D1 agonist 4 and TRHR PAM 11.
`CCCCN(CCCC)CCNC(=O)c1cn(C)c2ccc(S(=O)(=O)N3CCOCC3)cc2c1=O` gave D1 antag -35*, D1 PAM 1, TRHR ag -1, D1 agonist 0 and TRHR PAM -1.
Cc1ccc(OCC(=O)c2cc(C)n(Cc3cccs3)c2C)c([N+](=O)[O-])n1 was read as D1 antag -7, D1 PAM -7, TRHR ag 0, D1 agonist 12 and TRHR PAM 39*.
Screening Cc1ccc(NC(=O)c2nc(-c3ccncc3)no2)c(Cl)c1 returned D1 antag -47*, D1 PAM -4, TRHR ag 0, D1 agonist 12 and TRHR PAM 3.
For CN1CCN(CCC(=O)Nc2ccccc2)CC1 the results were D1 antag -36*, D1 PAM 3, TRHR ag -1, D1 agonist 3 and TRHR PAM 3.
Cc1ccc(CN2CCN(C(=O)c3ccco3)CC2)cc1 was read as D1 antag -30*, D1 PAM -7, TRHR ag 0, D1 agonist -2 and TRHR PAM -2.
O=[N+]([O-])c1ccccc1S(=O)(=O)N1CCN(C2CCN(Cc3ccccc3)CC2)CC1 was read as D1 antag -8, D1 PAM -2, TRHR ag 1, D1 agonist 1 and TRHR PAM 31*.
Screening CCCCOC(=O)c1ccc(NC(=O)c2ccc3c(c2)CCCN3S(C)(=O)=O)cc1 returned D1 antag -5, D1 PAM -2, TRHR ag 9, D1 agonist 24 and TRHR PAM 3.
`CCCc1n[nH]c2c1C(=O)CC(C)(C)C2` gave D1 antag 9, D1 PAM 33*, TRHR ag 0, D1 agonist 2 and TRHR PAM 14.
`Cc1cccc(NC(=O)CN2C(=O)N/C(=C/c3ccc(C)s3)C2=O)c1` gave D1 antag -7, D1 PAM -5, TRHR ag 14, D1 agonist 53* and TRHR PAM 10.
For Cn1c2ccccc2c(=O)c2c(=O)n(-c3ccccc3)c(C3CCCCC3)nc21 the results were D1 antag 70, D1 PAM 19, TRHR ag -1, D1 agonist 1 and TRHR PAM 6.
For CCOC(=O)Cn1cnc2c(cnn2-c2ccccc2)c1=O the results were D1 antag -1, D1 PAM -6, TRHR ag 0, D1 agonist 0 and TRHR PAM -6.
For Nc1cc(S(=O)(=O)Nc2ccc(Cl)cc2)ccc1N1CCOCC1 the results were D1 antag -15, D1 PAM -7, TRHR ag 3, D1 agonist 15 and TRHR PAM 4.
Screening O=C1/C(=C/c2cccc([N+](=O)[O-])c2)Oc2cc(O)ccc21 returned D1 antag -30, D1 PAM -1, TRHR ag 10, D1 agonist 20 and TRHR PAM -3.
`C=CCC1NS(=O)(=O)OC2CCCCC12` (configuration not stated) gave D1 antag -5, D1 PAM 0, TRHR ag 0, D1 agonist 2 and TRHR PAM 1.
Screening O=C(NCc1ccc(F)cc1)c1cnc2n(c1=O)CCS2 returned D1 antag -37*, D1 PAM -3, TRHR ag 0, D1 agonist 1 and TRHR PAM 1.
For Cc1cc(C)c(Nc2cc(S(=O)(=O)O)c(N)c3c2C(=O)c2ccccc2C3=O)c(C)c1 the results were D1 antag -15, D1 PAM -2, TRHR ag 0, D1 agonist 40* and TRHR PAM 3.
Screening COc1ccc(/C=C/C(=O)Nc2ccc(C)cc2)cc1 returned D1 antag -65*, D1 PAM -2, TRHR ag -1, D1 agonist 1 and TRHR PAM -6.
Cc1ccc(C)c(NC(=O)c2ccc3c(O)c(S(=O)(=O)c4ccc(Cl)cc4)c(=O)[nH]c3c2)c1 was read as D1 antag -20, D1 PAM -4, TRHR ag 0, D1 agonist 3 and TRHR PAM 11.
Screening O=S(=O)(c1ccc(Br)cc1)c1nnn2c1nc(NCCc1ccccc1)c1sccc12 returned D1 antag -3, D1 PAM -1, TRHR ag 1, D1 agonist 4 and TRHR PAM 1.
`CC(C)COc1ccc(C(=O)CCN2CCCCC2)cc1` gave D1 antag -23, D1 PAM -4, TRHR ag 7, D1 agonist 19 and TRHR PAM -9.
`Cc1ccc(-n2c(=O)[nH]c3cc(C(=O)NCc4ccccc4)ccc3c2=O)cc1` gave D1 antag -77*, D1 PAM -1, TRHR ag 1, D1 agonist 8 and TRHR PAM 4.
